{"source": "PubChem BioAssay (Tox21)", "note": "Values joined by “and” are separate entries in the source; they are usually repeats but may differ in a detail not shown here. Equal entries are not always repeated. Records with an inconclusive call do not appear. A call without a number means that no potency is given here. Some compounds were tested as several samples or in several runs, with calls that do not always agree. Active and inactive are the calls of the source. Calls follow the shape of the dose curve; as a rule, active = well fitted activation curve with a large enough effect in the repeat runs; inconclusive = weak or mixed curves; inactive = flat fitted curve, though single readings scatter. Starred links: 1 amine or outer side, 2 acyl side, 3 side chain; linkers in the order of their positions; H or OH if unused. Positions of bridges follow the written chain, without caps; N, C: chain ends. Non-standard residues stand in square brackets, D forms with d. Residues, ends and D or L forms follow the SMILES beside them. Chains are numbered I, II in the order given. Actinocin(9to1) = Cc1c2oc3c(C)ccc(C(=O)[*:1])c3nc-2c(C(=O)[*:2])c(N)c1=O; NMeV = CN[C@H](C(=O)O)C(C)C; Sar = CNCC(=O)O"}
{"test": "A CellTox Green Cytotoxicity Assay to monitor cytotoxicity in HepG2 cells - 16 hour (AID 1224876); also: nearly all actives have a fitted effect of over 45% in size; also: potency is read from the fitted curve at half-maximal effect", "conditions": "CellTox Green fluorescence; series mostly up to 76.8 µM", "excerpt": "National Center for Advancing Translational Sciences [NCATS]\nNIH Chemical Genomics Center [NCGC]\nU.S. Environmental Protection Agency [EPA]\nNational Institutes of Environmental Health Sciences [NIEHS]\nNational Toxicology Program [NTP]\nCell-based models are critical for drug discovery. Determining the natural cytotoxic effects resulting from test compounds is an essential research activity. A CellTox Green Cytotoxicity Assay to monitor cytotoxicity in real time of continues cell culture during 40 hours of the compound treatment was used to screen Tox21 10K library compounds in HepG2 cells. CellTox Green Cytotoxicity Assay is a nonlytic, homogeneous, biofluorescent method to measure cytotoxicity in cell culture after experimental manipulation. The assay system uses a proprietary asymmetric cyanine dye that is excluded from viable cells but preferentially stains the dead cell's DNA. […] Viable cells produce no appreciable increases in fluorescence. Therefore, the fluorescence signal produced by the binding interaction with dead cell DNA is proportional to cytotoxicity.\nThe mixture of HepG2 cell suspension and reagents were dispensed at 600cells/6 ul/well in 1536-well tissue culture treated black solid bottom plates using a Multidrop dispenser. After the assay plates were incubated at a 37 C/5% CO2 incubator for 5 hours, 23 nL of compounds dissolved in DMSO, positive and negative controls was transferred to the assay plate by a pintool work station. The plates were incubated at 37 C for 40 hours. The fluorescence intensity were measured at 0h, 8h, 16h, 24h, 32h and 40h time points using ViewLux plate reader during compound treatment."}
{"smiles": "CC(=O)OCCOCCOCCOC(C)=O", "Potency": "inactive"}
{"smiles": "CC[C@@H](N)CO", "Potency": "inactive"}
{"smiles": "NC(Cc1ccc(Cl)cc1)C(=O)O", "note": "(stereo not given)", "cytotoxicity increase": "-4.84% [at 0.29 µM] (inactive)"}
{"smiles": "Nc1nc2ccccc2[nH]1", "Potency": "inactive"}
{"smiles": "NC(N)=Nc1nc(CSCC/C(N)=N/S(N)(=O)=O)cs1", "Potency": "4.36 µM (active) and inactive"}
{"smiles": "c1cnc2cc3c(cc2n1)C1CNCC3C1", "Potency": "inactive"}
{"smiles": "c1cc(C(c2ccc(OCC3CO3)cc2)C(c2ccc(OCC3CO3)cc2)c2ccc(OCC3CO3)cc2)ccc1OCC1CO1", "note": "(stereo not given)", "Potency": "inactive"}
{"smiles": "CCn1c2ccccc2c2cc(N)ccc21", "Potency": "inactive"}
{"smiles": "CC(C)(C)NCC(O)COc1ccccc1OCC1CCCO1", "note": "(stereo not given)", "Potency": "inactive"}
{"smiles": "Nc1cc(S(=O)(=O)O)cc2cc(S(=O)(=O)O)cc(O)c12", "Potency": "inactive"}
{"smiles": "Cc1c2oc3c(C)ccc(C(=O)N[C@@H]4C(=O)N[C@H](C(C)C)C(=O)N5CCC[C@H]5C(=O)N(C)CC(=O)N(C)[C@@H](C(C)C)C(=O)O[C@@H]4C)c3nc-2c(C(=O)N[C@@H]2C(=O)N[C@H](C(C)C)C(=O)N3CCC[C@H]3C(=O)N(C)CC(=O)N(C)[C@@H](C(C)C)C(=O)O[C@@H]2C)c(N)c1=O", "note": "(I: T[dV]P[Sar][NMeV] / II: T[dV]P[Sar][NMeV]; ester I:1-I:C, II:1-II:C; linker I:N-II:N via Actinocin(9to1))", "Potency": "inactive"}
{"smiles": "CCOC(=O)C(C)C(C)=O", "note": "(stereo not given)", "Potency": "inactive"}
{"smiles": "O", "Potency": "inactive"}
{"smiles": "CC(N)=O", "Potency": "inactive"}
{"smiles": "CCCCOCCOC(=O)c1ccccc1C(=O)OCCOCCCC", "Potency": "inactive"}
{"smiles": "O=Cc1ccc(Cl)cc1", "Potency": "inactive"}
{"smiles": "Nc1ccc(O)cc1", "Potency": "inactive"}
{"smiles": "CC(C)(c1ccccc1)c1ccc(Nc2ccc(C(C)(C)c3ccccc3)cc2)cc1", "Potency": "inactive"}
{"smiles": "c1ccc2cc3c(ccc4ccccc43)cc2c1", "Potency": "inactive"}
{"smiles": "CN(C)c1ccc2nc3ccc(=[N+](C)C)cc-3sc2c1", "Potency": "inactive"}
{"smiles": "CC(=O)Nc1ccc(C(=O)CCl)cc1", "Potency": "inactive"}
{"smiles": "O=C(Cl)c1cccc(C(=O)Cl)c1", "Potency": "inactive"}
{"smiles": "CN1C(=O)c2ccc([N+](=O)[O-])cc2C1=O", "Potency": "inactive"}
{"smiles": "CC(=O)O[C@]1(C(C)=O)CC[C@H]2[C@@H]3C[C@H](C)C4=CC(=O)CC[C@]4(C)[C@H]3CC[C@@]21C", "Potency": "inactive"}
{"smiles": "O=C(OCc1ccccc1)c1ccc(O)cc1", "Potency": "inactive"}
{"smiles": "CCCNC(C)C(=O)Nc1ccccc1C", "note": "(stereo not given)", "Potency": "inactive"}
{"smiles": "Cc1scc2c1N(C(=O)CN1CCN(C)CC1)c1ccccc1NC2=O", "Potency": "inactive"}
{"smiles": "Cc1ccc(-c2cc(C(F)(F)F)nn2-c2ccc(S(N)(=O)=O)cc2)cc1", "Potency": "48.8 µM (active) and 43.6 µM (active)"}
{"smiles": "CCn1cc(C(=O)O)c(=O)c2cc(F)c(N3CCNC(C)C3)c(F)c21", "note": "(stereo not given)", "Potency": "inactive"}
{"smiles": "NC(N)=NC(=O)Cc1c(Cl)cccc1Cl", "Potency": "inactive"}
{"smiles": "Cc1cccc([N+](=O)[O-])c1C(=O)O", "Potency": "inactive"}
{"smiles": "Cc1occc(=O)c1OC(=O)C(C)C", "Potency": "inactive"}
{"smiles": "O=C(O[C@@H]1Cc2c(O)cc(O)cc2O[C@@H]1c1cc(O)c(O)c(O)c1)c1cc(O)c(O)c(O)c1", "Potency": "inactive"}
{"smiles": "CCC[C@H](N[C@@H](C)C(=O)N1[C@H](C(=O)O)C[C@@H]2CCCC[C@@H]21)C(=O)OCC", "Potency": "inactive"}
{"smiles": "CCc1ccc(C(c2ccc(CC)cc2)C(Cl)Cl)cc1", "Potency": "inactive"}
{"smiles": "CC1COc2c(N3CCN(C)CC3)c(F)cc3c(=O)c(C(=O)O)cn1c23", "note": "(stereo not given)", "Potency": "inactive"}
{"smiles": "CCC(C)(C)C(=O)O[C@H]1C[C@@H](C)C=C2C=C[C@H](C)[C@H](CC[C@@H]3C[C@@H](O)CC(=O)O3)[C@H]21", "Potency": "inactive and 21.3 µM (active)"}
{"smiles": "O=c1n(CC2CO2)c(=O)n(CC2CO2)c(=O)n1CC1CO1", "note": "(stereo not given)", "Potency": "inactive"}
{"smiles": "COC(c1ccccc1)(c1ccccc1)[C@H](Oc1nc(C)cc(C)n1)C(=O)O", "Potency": "inactive"}
{"smiles": "CCC(C)(Oc1ccc(C2(c3ccc(OC(C)(CC)C(=O)O)cc3)CCCCC2)cc1)C(=O)O", "note": "(stereo not given)", "Potency": "inactive"}
